In PubChem BioAssay (NCATS):
Results filed as inconclusive are left out. The source made the active and inactive calls. The call rests on the fitted dose curve; in most records, active means well fitted curve in the direction sought with a large enough effect; inconclusive means small, poorly fitted or top-dose-only effect, or another doubt; inactive means no such curve, though single readings can be large; an effect the other way counts as inactive or inconclusive.

How the values were obtained:
CRL-7250 = normal cell line; test: Cytotoxic Profiling of Annotated Libraries Using Quantitative High-Throughput Screening (AID 1296008); conditions: Five cell lines viability, CellTiter-Glo ATP luminescence, 48-72 h; max response: hits give low values; further: nearly all actives have a fitted effect of over 60% in size; further: potency means the concentration at half of the fitted maximal effect
In short: (§1)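 Cells exposed to compounds for 48 or 72 hr at 37 degrees Celsius. Viability read as ATP-coupled luminescence with CellTiter-Glo after 10 min at room temperature.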

HaCat = test: as above; conditions: Five cell lines viability, CellTiter-Glo ATP luminescence, 48-72 h; max response: hits give low values
In short: as §1

KB-3-1 = test: as above; conditions: Five cell lines viability, CellTiter-Glo ATP luminescence, 48-72 h; max response: hits give low values
In short: as §1

NIH3T3 = test: as above; conditions: Five cell lines viability, CellTiter-Glo ATP luminescence, 48-72 h; max response: hits give low values
In short: as §1

C33A = test: Primary qHTS to identify gynecologic anti-cancer compounds using libraries of approved drugs and bioactive compounds (AID 1345084); conditions: Gynecologic cancer cell panel viability, ATPlite luminescence, 48 h; series mostly up to 57.5 µM; further: nearly all actives have a fitted effect of over 55% in size
In short: (§2)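 Cytotoxicity screen measuring ATP content by luciferase luminescence. Each compound is applied at five concentrations for 48 h at 37 C with 5% CO2.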

CAOV3 = test: as above; conditions: Gynecologic cancer cell panel viability, ATPlite luminescence, 48 h; series mostly up to 57.5 µM
In short: as §2

CASKI = test: as above; conditions: Gynecologic cancer cell panel viability, ATPlite luminescence, 48 h; series mostly up to 57.5 µM
In short: as §2

Es-2 = test: as above; conditions: Gynecologic cancer cell panel viability, ATPlite luminescence, 48 h; series mostly up to 57.5 µM
In short: as §2

HeLa = test: as above; conditions: Gynecologic cancer cell panel viability, ATPlite luminescence, 48 h; series mostly up to 57.5 µM
In short: as §2

Hek293T = test: as above; conditions: Gynecologic cancer cell panel viability, ATPlite luminescence, 48 h, control line for the selectivity index; series mostly up to 57.5 µM
In short: as §2

JEG-3 = test: as above; conditions: Gynecologic cancer cell panel viability, ATPlite luminescence, 48 h; series mostly up to 57.5 µM
In short: as §2

OV90 = test: as above; conditions: Gynecologic cancer cell panel viability, ATPlite luminescence, 48 h; series mostly up to 57.5 µM
In short: as §2

PA-1 = test: as above; conditions: Gynecologic cancer cell panel viability, ATPlite luminescence, 48 h; series mostly up to 57.5 µM
In short: as §2

SKOV3 = test: as above; conditions: Gynecologic cancer cell panel viability, ATPlite luminescence, 48 h; series mostly up to 57.5 µM
In short: as §2
On the % scale 0 is the no-effect control and ±100 the full control effect.

c1cc(-c2cnn3cc(-c4ccc(N5CCNCC5)cc4)cnc23)c2cccnc2c1
inactive: outcome (CRL-7250) | max response (HaCat) 0.937% | max response (NIH3T3) -2.87% | Potency (C33A) | Potency (CAOV3) | Potency (CASKI) | Potency (Es-2) | Potency (HeLa) | Potency (Hek293T) | Potency (JEG-3) | Potency (OV90) | Potency (PA-1) | Potency (SKOV3)
active: Potency (KB-3-1) 4.11 µM

CC(=O)O[C@@H]1CC2C(/C=C(\C)C(=O)[C@@]3(O)C[C@@H](C)[C@H](OC(=O)c4ccccc4)C3/C=C/1C)C2(C)C (stereo partly drawn)
inactive: outcome (CRL-7250) | max response (HaCat) -1.64% | outcome (KB-3-1) | max response (NIH3T3) 1.35% | Potency (C33A) | Potency (CAOV3) | Potency (CASKI) | Potency (Es-2) | Potency (HeLa) | Potency (Hek293T) | Potency (JEG-3) | Potency (OV90) | Potency (PA-1) | Potency (SKOV3)

Cc1ccc(CNc2ncnc3ccc(-c4ccc(CO)o4)cc23)o1
inactive: max response (CRL-7250) -10.7% | max response (KB-3-1) 8.1% | max response (NIH3T3) -6.8% | Potency (C33A) | Potency (CAOV3) | Potency (CASKI) | Potency (Es-2) | Potency (HeLa) | Potency (Hek293T) | Potency (JEG-3) | Potency (OV90) | Potency (PA-1) | Potency (SKOV3)
active: Potency (HaCat) 16.4 µM

CC(=O)O[C@@H]1[C@@H](O)[C@H](O[C@@H]2[C@@H](O)[C@@H](O)[C@H](O[C@H]3[C@H](O[C@H]4[C@H](O[C@H]5CC[C@@]6(C)C(CC[C@]7(C)C6CC=C6[C@@H]8CC(C)(C)CC[C@]8(C(=O)O)CC[C@]67C)[C@]5(C)CO)O[C@H](CO)[C@@H](O)[C@@H]4O)OC[C@@H](O)[C@@H]3O)O[C@H]2C)OC[C@H]1O (stereo partly drawn)
inactive: max response (CRL-7250) -25.8% | max response (HaCat) 3.54% | max response (KB-3-1) 9.51% | max response (NIH3T3) 3.03% | activity change, negative = cytotoxicity (C33A) -4.66% [at 11.6 µM] | activity change, negative = cytotoxicity (CAOV3) 10.9% [at 11.6 µM] | activity change, negative = cytotoxicity (CASKI) 17% [at 11.6 µM] | activity change, negative = cytotoxicity (Es-2) -1.31% [at 11.6 µM] | activity change, negative = cytotoxicity (HeLa) 2.05% [at 11.6 µM] | activity change, negative = cytotoxicity (Hek293T) 1.05% [at 11.6 µM] | activity change, negative = cytotoxicity (JEG-3) 13.7% [at 11.6 µM] | activity change, negative = cytotoxicity (OV90) 10.1% [at 11.6 µM] | activity change, negative = cytotoxicity (PA-1) -1.55% [at 11.6 µM] | activity change, negative = cytotoxicity (SKOV3) 10.7% [at 11.6 µM]

Cc1cc(F)ccc1-c1nc(NCCN=C(N)NC#N)nc2c1ccc(=O)n2-c1c(F)cccc1F
inactive: max response (CRL-7250) 1.44% | max response (HaCat) 4.96% | max response (KB-3-1) 0.209% | max response (NIH3T3) 4.3% | Potency (C33A) | Potency (CAOV3) | Potency (CASKI) | Potency (Es-2) | Potency (HeLa) | Potency (Hek293T) | Potency (JEG-3) | Potency (OV90) | Potency (PA-1) | Potency (SKOV3)

O=C(Nc1ccccc1C(=O)NC1CCCCNC1=O)c1cc2ccccc2s1 (stereo not drawn)
inactive: outcome (CRL-7250) | max response (HaCat) 4.7% | max response (KB-3-1) -2.87% | max response (NIH3T3) 4.3% | Potency (C33A) | Potency (CAOV3) | Potency (CASKI) | Potency (Es-2) | Potency (HeLa) | Potency (Hek293T) | Potency (JEG-3) | Potency (OV90) | Potency (PA-1) | Potency (SKOV3)

CC1(C=O)CCCC2(C)C1CCC13CC(CO)C(CCC12)C3 (stereo not drawn)
inactive: outcome (CRL-7250) | max response (HaCat) 3.29% | max response (KB-3-1) 7.38% | max response (NIH3T3) -4.47% | Potency (C33A) | Potency (CAOV3) | Potency (CASKI) | Potency (Es-2) | Potency (HeLa) | Potency (Hek293T) | Potency (JEG-3) | Potency (OV90) | Potency (PA-1) | Potency (SKOV3)

C/C(=C\CO[C@@H]1O[C@H](CO[C@H]2OC[C@](O)(CO)[C@H]2O)[C@@H](O)[C@H](O)[C@H]1O)C(C)(C)O
inactive: max response (CRL-7250) -3.13% | max response (HaCat) -2.99% | max response (KB-3-1) 2.14% | max response (NIH3T3) 3.25% | Potency (C33A) | Potency (CAOV3) | Potency (CASKI) | Potency (Es-2) | Potency (HeLa) | Potency (Hek293T) | Potency (JEG-3) | Potency (OV90) | Potency (PA-1) | Potency (SKOV3)

COc1cc(NC(=O)c2cc(C3CC3)on2)c(OC)cc1Cl
inactive: max response (CRL-7250) -0.243% | max response (HaCat) -5.44% | max response (KB-3-1) 7.13% | max response (NIH3T3) -5.84% | Potency (C33A) | Potency (CAOV3) | Potency (CASKI) | Potency (Es-2) | Potency (HeLa) | Potency (Hek293T) | Potency (JEG-3) | Potency (OV90) | Potency (PA-1) | Potency (SKOV3)

C=C(C(=O)O)[C@@H]1CC=C(CCC(C)=O)[C@@H](C)CC1
inactive: max response (CRL-7250) -0.888% | max response (HaCat) -4.33% | max response (KB-3-1) -14.7% | max response (NIH3T3) -3.55% | Potency (C33A) | Potency (CAOV3) | Potency (CASKI) | Potency (Es-2) | Potency (HeLa) | Potency (Hek293T) | Potency (JEG-3) | Potency (OV90) | Potency (PA-1) | Potency (SKOV3)

C=C[C@](C)(O)CC[C@H]1C(C)=CC(=O)[C@H]2C(C)(C)CCC[C@]12C
inactive: max response (CRL-7250) -9.12% | max response (HaCat) 1.13% | max response (KB-3-1) -5.31% | max response (NIH3T3) 0.554% | Potency (C33A) | Potency (CAOV3) | Potency (CASKI) | Potency (Es-2) | Potency (HeLa) | Potency (Hek293T) | Potency (JEG-3) | Potency (OV90) | Potency (PA-1) | Potency (SKOV3)

COc1c(C(C)C)c(O)c(O)c2c1C(OC)[C@H]1OC(=O)[C@@]23CCCC(C)(C)[C@H]13 (stereo partly drawn)
inactive: outcome (CRL-7250) | max response (HaCat) -9.13% | outcome (KB-3-1) | max response (NIH3T3) -6.75% | Potency (C33A) | Potency (CAOV3) | Potency (CASKI) | Potency (Es-2) | Potency (HeLa) | Potency (Hek293T) | Potency (JEG-3) | Potency (OV90) | Potency (PA-1) | Potency (SKOV3)
